Results from PubChem BioAssay (Tox21).
Values joined by “and” are separate entries in the source; they are usually repeats but may differ in a detail not shown here. Equal entries are not always repeated. Values without a mark were called inactive. Inconclusive results are not listed. Where a call stands in place of a potency, no number is given. Active and inactive are the calls of the source. Unless noted, the call rests on the fitted dose curve; in most records, active means well fitted curve in the direction sought with a large enough effect in the repeat runs; inconclusive means weak or mixed curves; inactive means no such curve, though single readings can be large; an effect the other way counts as inactive or inconclusive.

Columns and labels:
[1] = qHTS assay for small molecule agonists of the p53 signaling pathway - cell viability (AID 651633; calls by dose curve; further: nearly all actives have a fitted effect of over 30% in size; further: potency means the concentration at half of the fitted maximal effect)
How it was run: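 p53RE-bla cells were treated with compound for 16 hours at 37 C. Cytotoxicity was then measured as CellTiter-Glo luminescence after 30 min at room temperature.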

[2] = qHTS assay for small molecules that induce genotoxicity in human embryonic kidney cells expressing luciferase-tagged ATAD5 - cell viability (AID 651634; calls by dose curve; further: nearly all actives have a fitted effect of over 25% in size; further: potency means the concentration at half of the fitted maximal effect)
How it was run: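 HEK293T cells carrying luciferase-tagged ATAD5, 2,000 cells/well, exposed to compound for 15.5 hr at 37C. Viability read as live-cell protease activity by CellTiter-Fluor fluorescence after 30 min at 37C.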

[3] = qHTS assay for small molecule disruptors of the mitochondrial membrane potential - cell viability (AID 720634; calls by dose curve; further: nearly all actives have a fitted effect of over 20% in size; further: potency means the concentration at half of the fitted maximal effect)
How it was run: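 HepG2 cells, 2,000 per well, attached overnight, then treated 1 hr at 37 C, 5% CO2. Viability read as ATP by CellTiter-Glo luminescence after 30 min at room temperature. Read in the same wells as the m-MPI membrane-potential dye assay.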

[4] = qHTS assay for small molecule disruptors of the mitochondrial membrane potential (AID 720635); further: potency means the concentration at half of the fitted maximal effect
How it was run: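 HepG2 cells exposed to compound 1 hr at 37C, then Mito-MPS dye 30 min. Ratio read of aggregate (540/590 nm) versus monomer (490/535 nm) fluorescence.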

[5] = qHTS assay to test for compound auto fluorescence at 590 nm (red) in HepG2 cells (AID 720674)
How it was run: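 Fluorescence at 590 nm emission following 540 nm excitation was recorded from HepG2 wells one hour after compound transfer, with DMSO-only wells as vehicle and Rose Bengal sodium equivalency as the scale.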

[6] = qHTS assay to test for compound auto fluorescence at 535 nm (green) in HepG2 cells (AID 720675)
[7] = qHTS assay to test for compound auto fluorescence at 460 nm (blue) in HEK293 cells (AID 720678); further: potency means the concentration at half of the fitted maximal effect
How it was run: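 HEK293, 2,000 cells/well, 10% dialyzed FBS; attach 4-5 hr 37C; pin compound or DMSO; o/n 37C/5% CO2; fluorescence 405/460 nm; triamterene-equivalent units.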

[8] = qHTS assay to test for compound auto fluorescence at 590 nm (red) in HEK293 cells (AID 720679)
How it was run: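 Intensity at 540nm excitation and 590nm emission is reported as Rose Bengal sodium-equivalent autofluorescence. Measurements followed overnight exposure (37C, 5% CO2) of HEK293 cells, 2,000 per well, to 23 nL compound.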

[9] = qHTS assay to test for compound auto fluorescence at 535 nm (green) in HEK293 cells (AID 720680)
[10] = qHTS assay to test for compound auto fluorescence at 460 nm (blue) in HEK293 cell free culture (AID 720681); further: potency means the concentration at half of the fitted maximal effect
How it was run: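 Compounds were added to cell-free DMEM with 10% FBS and fluorescence read directly. The blue channel used 405 nm excitation and 460 nm emission, with triamterene as the reference fluorophore.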

[11] = qHTS assay to test for compound auto fluorescence at 535 nm (green) in HEK293 cell free culture (AID 720682)
How it was run: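 Intrinsic compound fluorescence is measured in culture medium containing 10% FBS, with excitation at 485 nm and detection at 535 nm, referenced to fluorescein.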

[12] = qHTS assay to test for compound auto fluorescence at 590 nm (red) in HEK293 cell free culture (AID 720683)
How it was run: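 Cell-free wells of DMEM with 10% FBS received compound, and intrinsic fluorescence was read at excitation/emission 540/590 nm. Values expressed as equivalence to Rose Bengal sodium.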

[13] = qHTS assay to test for compound auto fluorescence at 590 nm (red) in HepG2 cell free culture (AID 720684)
How it was run: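 Compound was pinned into wells holding MEM with 10% FBS and no cells, and red fluorescence was read at Ex/Em 540/590 nm. Signal is expressed as auto fluorescence equivalency relative to Rose Bengal sodium.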

[14] = qHTS assay to test for compound auto fluorescence at 460 nm (blue) in HepG2 cell free culture (AID 720685); further: potency means the concentration at half of the fitted maximal effect
How it was run: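 Compound (23 nL) or DMSO pinned into cell-free MEM with 10% FBS; blue fluorescence read at 405/460 nm excitation/emission, expressed as auto-fluorescence equivalency to triamterene.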

[15] = qHTS assay to test for compound auto fluorescence at 535 nm (green) in HepG2 cell free culture (AID 720686)
[16] = qHTS assay to test for compound auto fluorescence at 460 nm (blue) in HepG2 cells (AID 720687); further: potency means the concentration at half of the fitted maximal effect
How it was run: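 HepG2 cells in MEM with 10% FBS, attached overnight at 37 C, were exposed to compound or DMSO for 1 hr at 37 C, 5% CO2. Blue fluorescence was read at 405/460 nm, with triamterene as reference fluorophore.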

[17] = qHTS assay for small molecules that induce genotoxicity in human embryonic kidney cells expressing luciferase-tagged ATAD5 (AID 651632); further: nearly all actives have a fitted effect of over 15% in size; further: potency means the concentration at half of the fitted maximal effect
How it was run: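 HEK293T cells carrying luciferase-tagged ATAD5 were given compound or DMSO vehicle and incubated 16 hr at 37C, 5% CO2. Luciferase activity was read after 30 min at room temperature with Amplite; a rise signals genotoxic stress.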

[18] = biological target: Glucocorticoid receptor (Homo sapiens) (UniProt P04150); assay: qHTS assay to identify small molecule agonists of the glucocorticoid receptor (GR) signaling pathway (AID 720691; active means well fitted activation curve with a large enough effect in the signal ratio in the repeat runs, not every such curve was filed as active; the % refers to the signal ratio); conditions: GR-bla HeLa, beta-lactamase reporter ratio, 18 h; activation: at 62.4 µM (top of the series)
How it was run: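 GR-bla HeLa cells carrying a GRE-driven beta-lactamase reporter, exposed to compounds for 18 h at 37 C. Reporter activation read as fluorescence after 2 h with LiveBLAzer B/G FRET substrate at room temperature.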

[19] = biological target: Glucocorticoid receptor (Homo sapiens) (UniProt P04150); assay: qHTS assay to identify small molecule antagonists of the glucocorticoid receptor (GR) signaling pathway (AID 720692; active means well fitted inhibition curve with a large enough effect in the signal ratio in the repeat runs, not every such curve was filed as active; the % refers to the signal ratio)
How it was run: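 GR-bla HeLa cells carrying a GRE-driven beta-lactamase reporter received compound after 4 h plating, then dexamethasone (5 nM final). After 18 h at 37C, the FRET substrate was loaded for 2 h at room temperature and fluorescence read.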
Tags describe the fitted curve by direction and shape or compound fluorescence and quenching.

Chain of Glucocorticoid receptor (Homo sapiens) (P04150 whole entry, looked up): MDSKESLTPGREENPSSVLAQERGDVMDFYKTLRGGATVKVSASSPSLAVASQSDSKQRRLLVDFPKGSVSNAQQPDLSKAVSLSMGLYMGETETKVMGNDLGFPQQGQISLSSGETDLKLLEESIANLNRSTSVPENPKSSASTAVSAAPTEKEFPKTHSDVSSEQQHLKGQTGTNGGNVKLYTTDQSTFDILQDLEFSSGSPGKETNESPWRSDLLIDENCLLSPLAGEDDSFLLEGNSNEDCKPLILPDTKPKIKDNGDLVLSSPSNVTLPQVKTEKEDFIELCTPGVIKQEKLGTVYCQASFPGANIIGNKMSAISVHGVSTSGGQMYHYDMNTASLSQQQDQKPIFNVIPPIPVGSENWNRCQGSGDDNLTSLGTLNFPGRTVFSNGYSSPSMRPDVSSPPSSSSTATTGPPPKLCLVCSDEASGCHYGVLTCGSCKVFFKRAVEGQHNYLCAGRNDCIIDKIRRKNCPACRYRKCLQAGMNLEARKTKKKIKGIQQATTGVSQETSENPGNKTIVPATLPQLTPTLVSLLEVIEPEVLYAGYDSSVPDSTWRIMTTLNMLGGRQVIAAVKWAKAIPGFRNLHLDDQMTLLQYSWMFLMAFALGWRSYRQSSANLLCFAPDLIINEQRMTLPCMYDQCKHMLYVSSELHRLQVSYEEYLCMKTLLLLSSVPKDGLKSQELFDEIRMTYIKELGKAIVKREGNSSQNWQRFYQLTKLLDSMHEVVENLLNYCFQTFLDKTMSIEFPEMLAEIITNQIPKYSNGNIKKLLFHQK

Cc1cc(C2CCCCC2)n(O)c(=O)c1
Potency [1]: inactive
Potency [2]: inactive
Potency [3]: inactive
Potency [4]: 3.2 µM (active)
fluorescence, relative to Rose Bengal [5]: 0.33% [at 18.6 µM]
fluorescence, % of fluorescein control [6]: -0.0302% [at 18.6 µM]
fluorescence, % of triamterene [7]: -0.0951% [at 18.6 µM]
fluorescence, % of fluorescent control [8]: -0.0357% [at 18.6 µM]
fluorescence, % of fluorescein [9]: 0.0799% [at 18.6 µM]
fluorescence, % of fluorescent control [10]: -0.0092% [at 18.6 µM]
activity change [11]: 0.0414% [at 18.6 µM]
fluorescence, % of fluorescent control [12]: 0.0163% [at 18.6 µM]
fluorescence, % of Rose Bengal [13]: -0.0195% [at 18.6 µM]
fluorescence, % of fluorescent control [14]: 0.0075% [at 18.6 µM]
fluorescence, % of fluorescein control [15]: 0.005% [at 18.6 µM]
fluorescence, % of fluorescent control [16]: 0.0031% [at 18.6 µM]

O=c1[nH]sc2ccccc12
Potency [17]: inactive
Potency [2]: inactive
Potency [3]: inactive
Potency [4]: 27.3 µM (active)
Potency [5]: inactive
Potency [6]: inactive
Potency [7]: inactive
outcome [9]: inactive
Potency [10]: inactive
outcome [11]: inactive
Potency [12]: inactive
Potency [13]: inactive
Potency [14]: inactive
Potency [15]: inactive
Potency [16]: inactive

Cc1ccc2oc(CN(Cc3ccccc3)C(=O)Nc3c(F)cc(F)cc3F)c(-c3ccc(Cl)cc3)c2c1
Potency [17]: inactive
Potency [2]: inactive
Potency [4]: 18.7 µM (active)
Potency [5]: inactive
Potency [6]: inactive
Potency [7]: inactive
outcome [9]: inactive
Potency [10]: inactive
outcome [11]: inactive
Potency [12]: inactive
Potency [13]: inactive
Potency [14]: inactive
Potency [16]: inactive
Potency [18]: inactive
Potency [19]: inactive

Cc1cc2c(cc1C(F)(F)F)N(C(=O)Nc1ccc(Oc3cccnc3C)nc1)CC2
Potency [17]: inactive
Potency [1]: inactive
Potency [4]: 12.4 µM (active)
Potency [5]: inactive
Potency [6]: inactive
Potency [7]: inactive
Potency [8]: inactive
outcome [9]: inactive
Potency [10]: inactive
outcome [11]: inactive
Potency [12]: inactive
Potency [13]: inactive
Potency [14]: inactive
Potency [15]: inactive
Potency [16]: inactive
Potency [19]: inactive

Nc1ccc2cc(S(=O)(=O)O)cc(O)c2c1N=Nc1ccccc1C(F)(F)F
Potency [17]: inactive
Potency [3]: inactive
Potency [5]: inactive
Potency [6]: inactive
Potency [7]: inactive
Potency [8]: inactive
outcome [9]: inactive
Potency [10]: inactive
outcome [11]: inactive
Potency [12]: inactive
Potency [13]: inactive
Potency [14]: inactive
Potency [15]: inactive
Potency [16]: inactive
Potency [19]: inactive

CC(C)(C)NC(=O)[C@@H]1C[C@@H]2CCCC[C@@H]2CN1C[C@@H](O)[C@H](Cc1ccccc1)NC(=O)[C@H](CC(N)=O)NC(=O)c1ccc2ccccc2n1
Potency [17]: inactive
Potency [3]: inactive
Potency [4]: 43.8 µM (active)
Potency [6]: inactive
Potency [7]: inactive
Potency [8]: inactive
outcome [9]: inactive
Potency [10]: inactive
outcome [11]: inactive
Potency [12]: inactive
Potency [13]: inactive
Potency [14]: inactive
Potency [15]: inactive
Potency [16]: inactive

O=C1C=CC(=O)N1c1ccc(Cc2ccc(N3C(=O)C=CC3=O)cc2)cc1
Potency [1]: 10.9 µM (active)
Potency [2]: 15.4 µM (active)
Potency [3]: 7.7 µM (active)
Potency [4]: 6.86 µM (active)
Potency [5]: inactive
Potency [6]: inactive
Potency [7]: inactive
Potency [8]: inactive
outcome [9]: inactive
Potency [10]: inactive
outcome [11]: inactive
Potency [12]: inactive
Potency [13]: inactive
Potency [14]: inactive
Potency [15]: inactive
Potency [16]: inactive

Oc1cccc(-c2c3nc(c(-c4cccc(O)c4)c4ccc([nH]4)c(-c4cccc(O)c4)c4nc(c(-c5cccc(O)c5)c5ccc2[nH]5)CC4)C=C3)c1
Potency [1]: 9.44 µM (active)
Potency [2]: 13.3 µM (active) and 11.9 µM (active)
Potency [3]: inactive
Potency [4]: 26.6 µM (active)
Potency [5]: inactive
Potency [6]: inactive
Potency [7]: inactive
Potency [8]: inactive
outcome [9]: inactive
Potency [10]: inactive
outcome [11]: inactive
Potency [12]: inactive
Potency [13]: inactive
Potency [14]: inactive
Potency [16]: inactive

CCCCCCCCCCn1cc[n+](CCCCCCCCCC)c1C
Potency [1]: 68.7 µM (active)
Potency [2]: 68.7 µM (active)
Potency [3]: 54.5 µM (active)
Potency [4]: 2.17 µM (active)
Potency [5]: inactive
Potency [6]: inactive
Potency [7]: inactive
Potency [8]: inactive
outcome [9]: inactive
Potency [10]: inactive
outcome [11]: inactive
Potency [12]: inactive
Potency [13]: inactive
Potency [14]: inactive
Potency [15]: inactive
Potency [16]: inactive

C[n+]1ccn(Cc2ccccc2)c1
Potency [1]: inactive
Potency [2]: inactive
Potency [3]: inactive
Potency [4]: inactive
Potency [5]: inactive
Potency [6]: inactive
Potency [7]: inactive
Potency [8]: inactive
outcome [9]: inactive
Potency [10]: inactive
outcome [11]: inactive
Potency [12]: inactive
Potency [13]: inactive
Potency [14]: inactive
Potency [16]: inactive
Potency [18]: inactive
Potency [19]: inactive

OCCN1CCN(CC/C=C2/c3ccccc3Sc3ccc(C(F)(F)F)cc32)CC1
Potency [17]: inactive
Potency [1]: 29.8 µM (active)
Potency [5]: inactive
Potency [6]: inactive
Potency [7]: inactive
Potency [8]: inactive
outcome [9]: inactive
Potency [10]: inactive
outcome [11]: inactive
Potency [12]: inactive
Potency [13]: inactive
Potency [14]: inactive
Potency [15]: inactive
Potency [16]: inactive

O=CC=C(c1ccccc1)c1ccccc1
Potency [17]: inactive
Potency [2]: inactive
Potency [4]: 30.9 µM (active)
Potency [5]: inactive
Potency [6]: inactive
Potency [7]: inactive
Potency [8]: inactive
outcome [9]: inactive
Potency [10]: inactive
outcome [11]: inactive
Potency [12]: inactive
Potency [13]: inactive
Potency [14]: inactive
Potency [15]: inactive
Potency [16]: inactive

CCN(CC)CCCC(C)Nc1c2ccc(Cl)cc2nc2ccc(OC)cc12 (stereo not drawn)
Potency [17]: 29.8 µM (active)
Potency [2]: inactive
Potency [5]: inactive
Potency [6]: inactive
Potency [7]: 11.2 µM [fluorescent] (active)
Potency [8]: inactive
outcome [9]: inactive
Potency [10]: 17.8 µM (active)
outcome [11]: inactive
Potency [12]: inactive
Potency [13]: inactive
Potency [14]: 15.8 µM [fluorescent] (active)
Potency [15]: inactive
Potency [16]: 15.8 µM [fluorescent] (active)
